Several values for one entry are separate records, joined by “and”; a condition that tells them apart may be missing. Equal values may be shown once. The source holds several records for some structures; these can differ, active in one and inactive in another. Activity calls are given as the source filed them. How the source made its calls: active means hit-call score of the fitted dose curve at least 0.9, where 1 is the maximum; inactive means score below 0.9.
What follows are compounds tested on CYP2E1 (gene 1571) (assay: LTEA_HepaRG_CYP2E1: Life Technologies and Expression Analysis (LTEA) Assay for CYP2E1 using HepaRG (AID 2283485)). Details: mRNA level, 48 h; actives raise or lower the signal.
Method in brief: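 Human liver line HepaRG, plated 48 h, then serum-free induction medium + chemical x 48 h; 8-pt CRC from 100 uM, half-log, 0.5% DMSO, n=2. Readout: CYP2E1 mRNA qRT-PCR vs ACTB/GAPDH/POLR2A; bidirectional fit vs DMSO.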

Structure (SMILES) | AC50 | outcome
Oc1cc(Cl)ccc1Oc1ccc(Cl)cc1Cl | 92.2 µM (active) | inactive
CCC(C)Nc1c([N+](=O)[O-])cc(C(C)(C)C)cc1[N+](=O)[O-] (configuration not stated) | 49.3 µM (active) | –
Oc1ccc(Cl)cc1Cc1ccccc1 | 50.5 µM (active) | inactive
CNC(=O)/C=C(\C)OP(=O)(OC)OC | – | inactive

Each compound was assayed on CYP4A11 (gene 1579) (assay: LTEA_HepaRG_CYP4A11: Life Technologies and Expression Analysis (LTEA) Assay for CYP4A11 using HepaRG (AID 2283486)). Details: mRNA level, 48 h; actives raise or lower the signal.
Method in brief: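 Differentiated HepaRG cells, serum-free induction medium, exposed 48 h in duplicate to 8-point half-log series from 100 uM in 0.5% DMSO. CYP4A11 mRNA measured by qRT-PCR, normalized to ACTB, GAPDH, POLR2A; bidirectional fit versus DMSO.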

Structure (SMILES) | AC50 | outcome
O=C(O)C(F)(F)C(F)(F)C(F)(F)C(F)(F)C(F)(F)C(F)(F)C(F)(F)F | 12.8 µM (active) and 6.48 µM (active) | –
CC(C)N(C(=O)COc1nnc(C(F)(F)F)s1)c1ccc(F)cc1 | – | inactive
OCCOc1ccccc1 | – | inactive
O=C(Nc1ccccc1)Nc1cnns1 | 72.9 µM (active) | –
CNC(=O)CSP(=S)(OC)OC | – | inactive
ClC1C(Cl)C(Cl)C(Cl)C(Cl)C1Cl (configuration not stated) | 12.6 µM (active) | inactive
CCCN(CCC)c1c([N+](=O)[O-])cc(C(F)(F)F)cc1[N+](=O)[O-] | – | inactive
CN1CSC(=S)N(C)C1 | – | inactive
CC1(c2ccc(Oc3ccccc3)cc2)OC(=O)N(Nc2ccccc2)C1=O (configuration not stated) | 8.16 µM (active) | –
O=C1c2ccccc2C(=O)N1SC(Cl)(Cl)Cl | – | inactive
CCOC1Oc2ccc(OS(C)(=O)=O)cc2C1(C)C (configuration not stated) | 69.1 µM (active) | –
CC(C)(C)C(O)C(Oc1ccc(Cl)cc1)n1cncn1 (configuration not stated) | 18.1 µM (active) and 13.8 µM (active) and 25.4 µM (active) | –
COc1nn(CSP(=S)(OC)OC)c(=O)s1 | – | inactive
O=C(NC(=O)c1c(F)cccc1F)Nc1ccc(OC(F)(F)C(F)OC(F)(F)F)c(Cl)c1 (configuration not stated) | – | inactive
O=C(O)CCCOc1ccc(Cl)cc1Cl | 10.1 µM (active) | –
O=[N+]([O-])/N=C1\NCCN1Cc1ccc(Cl)nc1 | – | inactive
Clc1ccccc1-c1nnc(-c2ccccc2Cl)nn1 | – | inactive
Oc1cc(Cl)ccc1Oc1ccc(Cl)cc1Cl | 51 µM (active) and 79.3 µM (active) | inactive
CCC(C)Nc1c([N+](=O)[O-])cc(C(C)(C)C)cc1[N+](=O)[O-] (configuration not stated) | 50 µM (active) | –
Oc1ccc(Cl)cc1Cc1ccccc1 | 81.7 µM (active) and 81.2 µM (active) | inactive
CNC(=O)/C=C(\C)OP(=O)(OC)OC | – | inactive

Each compound was assayed on Cytochrome P450 3A4 (Homo sapiens) (UniProt P08684) (assay: LTEA_HepaRG_CYP3A4: Life Technologies and Expression Analysis (LTEA) Assay for CYP3A4 using HepaRG (AID 2283487)). Details: mRNA level, 48 h; actives raise or lower the signal.
Sequence of Cytochrome P450 3A4 (Homo sapiens) (P08684 whole entry, looked up): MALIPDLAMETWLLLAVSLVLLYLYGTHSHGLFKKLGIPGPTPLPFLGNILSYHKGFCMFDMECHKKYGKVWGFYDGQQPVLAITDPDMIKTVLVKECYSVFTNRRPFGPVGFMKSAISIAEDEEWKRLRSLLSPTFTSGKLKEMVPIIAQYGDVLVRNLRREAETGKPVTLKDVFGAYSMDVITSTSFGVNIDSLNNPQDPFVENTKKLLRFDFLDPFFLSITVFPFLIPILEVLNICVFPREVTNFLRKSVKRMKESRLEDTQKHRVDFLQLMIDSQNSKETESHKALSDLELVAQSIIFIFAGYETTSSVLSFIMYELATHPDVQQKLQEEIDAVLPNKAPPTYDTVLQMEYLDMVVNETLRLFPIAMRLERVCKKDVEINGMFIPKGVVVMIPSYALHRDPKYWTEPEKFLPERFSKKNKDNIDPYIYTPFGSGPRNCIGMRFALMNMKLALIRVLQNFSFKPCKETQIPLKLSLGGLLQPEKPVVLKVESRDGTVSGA
Method in brief: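 In a human hepatic line (HepaRG), duplicate wells were treated 48 h with up to 100 uM chemical in half-log dilutions. Endpoint: CYP3A4 mRNA induction or loss relative to 0.5% DMSO vehicle, by qRT-PCR.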

Structure (SMILES) | outcome | AC50
O=C(O)C(F)(F)C(F)(F)C(F)(F)C(F)(F)C(F)(F)C(F)(F)C(F)(F)F | inactive | –
CC(C)N(C(=O)COc1nnc(C(F)(F)F)s1)c1ccc(F)cc1 | inactive | –
OCCOc1ccccc1 | inactive | –
O=C(Nc1ccccc1)Nc1cnns1 | inactive | –
CNC(=O)CSP(=S)(OC)OC | inactive | –
CCCN(CCC)c1c([N+](=O)[O-])cc(C(F)(F)F)cc1[N+](=O)[O-] | inactive | –
O=S(=O)(O)C(F)(F)C(F)(F)C(F)(F)C(F)(F)C(F)(F)C(F)(F)C(F)(F)C(F)(F)F | inactive | –
CN1CSC(=S)N(C)C1 | inactive | –
CC1(c2ccc(Oc3ccccc3)cc2)OC(=O)N(Nc2ccccc2)C1=O (configuration not stated) | – | 26.2 µM (active)
O=C1c2ccccc2C(=O)N1SC(Cl)(Cl)Cl | inactive | –
CCOC1Oc2ccc(OS(C)(=O)=O)cc2C1(C)C (configuration not stated) | – | 11.8 µM (active)
COc1nn(CSP(=S)(OC)OC)c(=O)s1 | inactive | –
O=C(NC(=O)c1c(F)cccc1F)Nc1ccc(OC(F)(F)C(F)OC(F)(F)F)c(Cl)c1 (configuration not stated) | inactive | –
O=C(O)CCCOc1ccc(Cl)cc1Cl | inactive | –
O=[N+]([O-])/N=C1\NCCN1Cc1ccc(Cl)nc1 | inactive | –
Clc1ccccc1-c1nnc(-c2ccccc2Cl)nn1 | – | 9.38 µM (active)
Oc1cc(Cl)ccc1Oc1ccc(Cl)cc1Cl | inactive | –
CCC(C)Nc1c([N+](=O)[O-])cc(C(C)(C)C)cc1[N+](=O)[O-] (configuration not stated) | – | 6.12 µM (active)
Oc1ccc(Cl)cc1Cc1ccccc1 | inactive | –
CNC(=O)/C=C(\C)OP(=O)(OC)OC | inactive | –

What follows are compounds tested on DNA damage-inducible transcript 3 (DDIT3), DDIT3 (gene 1649) (assay: LTEA_HepaRG_DDIT3: Life Technologies and Expression Analysis (LTEA) Assay for DNA damage-inducible transcript 3 (DDIT3) using HepaRG (AID 2283488)). Details: mRNA level, 48 h; actives raise or lower the signal.
Method in brief: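 HepaRG plated 48 h, switched to serum-free induction medium, dosed 48 h (100 uM top, half-log, 8 pts, 0.5% DMSO, n=2); RNA isolated; DDIT3 by qRT-PCR; bidirectional curve fit vs DMSO.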

Structure (SMILES) | outcome | AC50
O=C(O)C(F)(F)C(F)(F)C(F)(F)C(F)(F)C(F)(F)C(F)(F)C(F)(F)F | inactive | –
CC(C)N(C(=O)COc1nnc(C(F)(F)F)s1)c1ccc(F)cc1 | inactive | –
OCCOc1ccccc1 | inactive | –
O=C(Nc1ccccc1)Nc1cnns1 | – | 79.2 µM (active)
CNC(=O)CSP(=S)(OC)OC | inactive | –
ClC1C(Cl)C(Cl)C(Cl)C(Cl)C1Cl (configuration not stated) | inactive | –
CCCN(CCC)c1c([N+](=O)[O-])cc(C(F)(F)F)cc1[N+](=O)[O-] | inactive | –
O=S(=O)(O)C(F)(F)C(F)(F)C(F)(F)C(F)(F)C(F)(F)C(F)(F)C(F)(F)C(F)(F)F | – | 60.1 µM (active) [middle of 4 runs]
CN1CSC(=S)N(C)C1 | inactive | –
CC1(c2ccc(Oc3ccccc3)cc2)OC(=O)N(Nc2ccccc2)C1=O (configuration not stated) | – | 8.41 µM (active)
O=C1c2ccccc2C(=O)N1SC(Cl)(Cl)Cl | inactive | –
CCOC1Oc2ccc(OS(C)(=O)=O)cc2C1(C)C (configuration not stated) | – | 93 µM (active)
CC(C)(C)C(O)C(Oc1ccc(Cl)cc1)n1cncn1 (configuration not stated) | inactive | –
COc1nn(CSP(=S)(OC)OC)c(=O)s1 | inactive | –
O=C(NC(=O)c1c(F)cccc1F)Nc1ccc(OC(F)(F)C(F)OC(F)(F)F)c(Cl)c1 (configuration not stated) | inactive | –
O=C(O)CCCOc1ccc(Cl)cc1Cl | inactive | –
O=[N+]([O-])/N=C1\NCCN1Cc1ccc(Cl)nc1 | inactive | –
Clc1ccccc1-c1nnc(-c2ccccc2Cl)nn1 | inactive | –
Oc1cc(Cl)ccc1Oc1ccc(Cl)cc1Cl | inactive | –
CCC(C)Nc1c([N+](=O)[O-])cc(C(C)(C)C)cc1[N+](=O)[O-] (configuration not stated) | inactive | –
Oc1ccc(Cl)cc1Cc1ccccc1 | inactive | –
CNC(=O)/C=C(\C)OP(=O)(OC)OC | inactive | –
